Data: article PMC5540273 (PLoS ONE, 2017)

Assays:
Conditions in all cases: concentration: 1 μM, replicates: in singlicate; n = 1
GRK7 = test system: GRK7
GSK3A = test system: GSK3A
GSK3B = test system: GSK3B
HASPIN = test system: T1, HASPIN
T1 construct: gene GSG2

HCK = test system: HCK
HIPK1 = test system: HIPK1
HIPK2 = test system: HIPK2
HIPK3 = test system: HIPK3
HIPK4 = test system: HIPK4
HPK1 = test system: HPK1
HUNK = test system: HUNK
ICK = test system: ICK
IGF1R = test system: IGF1R
IKK-alpha = test system: T2, IKK-alpha
T2 construct: gene CHUK

IKK-beta = test system: T3, IKK-beta
T3 construct: gene IKBKB

IKK-epsilon = test system: T4, IKK-epsilon
T4 construct: gene IKBKE

INSRR = test system: INSRR
INSR = test system: INSR
IRAK1 = test system: IRAK1
IRAK3 = test system: IRAK3
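Note: KINOMEscan kinase panel screen.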

In the case of `COc1ccccc1CNC(=O)c1cc(C(=O)c2ccccc2C)c[nH]1` [GSK364507], the “%Inh” value (GRK7) is reported as 0%, the “%Inh” value (GSK3A) is reported as 15% and the “%Inh” value (GSK3B) is reported as 0%. For the same compound, the “%Inh” value (HASPIN) was 0%, the “%Inh” value (HCK) was 0% and the “%Inh” value (HIPK1) was 0%. For the same compound, the “%Inh” value (HIPK2) was 0%, the “%Inh” value (HIPK3) was 10% and the “%Inh” value (HIPK4) was 0%. The “%Inh” value (HPK1) was 26%, the “%Inh” value (HUNK) was 16% and the “%Inh” value (ICK) was 11%. The “%Inh” value (IGF1R) was 7%, the “%Inh” value (IKK-alpha) was 9% and the “%Inh” value (IKK-beta) was 13%. For the same compound, the “%Inh” value (IKK-epsilon) was 20%, the “%Inh” value (INSRR) was 0% and the “%Inh” value (INSR) was 8%. For the same compound, the “%Inh” value (IRAK1) was 33% and the “%Inh” value (IRAK3) was 0%.
In the case of `Fc1cc(Cl)ccc1Nc1ccnc2cc(I)ccc12` [GW551191], the “%Inh” value (GRK7) is reported as 0%, the “%Inh” value (GSK3A) is reported as 26% and the “%Inh” value (GSK3B) is reported as 3%. For the same compound, the “%Inh” value (HASPIN) was 0%, the “%Inh” value (HCK) was 0% and the “%Inh” value (HIPK1) was 0%. For the same compound, the “%Inh” value (HIPK2) was 0%, the “%Inh” value (HIPK3) was 0% and the “%Inh” value (HIPK4) was 0%. For the same compound, the “%Inh” value (HPK1) was 35%, the “%Inh” value (HUNK) was 45% and the “%Inh” value (ICK) was 1%. For the same compound, the “%Inh” value (IGF1R) was 6%, the “%Inh” value (IKK-alpha) was 1% and the “%Inh” value (IKK-beta) was 11%. For the same compound, the “%Inh” value (IKK-epsilon) was 19%, the “%Inh” value (INSRR) was 0% and the “%Inh” value (INSR) was 0%. For the same compound, the “%Inh” value (IRAK1) was 32% and the “%Inh” value (IRAK3) was 11%.
In the case of `COc1cccc(NC(=O)NC2CCN(c3ccnc(Nc4ccc(F)cc4)n3)C2)c1` (centres unmarked) [GSK1379721], the “%Inh” value (GRK7) is reported as 0%, the “%Inh” value (GSK3A) is reported as 21% and the “%Inh” value (GSK3B) is reported as 10%. For the same compound, the “%Inh” value (HASPIN) was 0%, the “%Inh” value (HCK) was 0% and the “%Inh” value (HIPK1) was 0%. For the same compound, the “%Inh” value (HIPK2) was 0%, the “%Inh” value (HIPK3) was 7% and the “%Inh” value (HIPK4) was 0%. For the same compound, the “%Inh” value (HPK1) was 59%, the “%Inh” value (HUNK) was 13% and the “%Inh” value (ICK) was 25%. The “%Inh” value (IGF1R) was 0%, the “%Inh” value (IKK-alpha) was 0% and the “%Inh” value (IKK-beta) was 0%. For the same compound, the “%Inh” value (IKK-epsilon) was 15%, the “%Inh” value (INSRR) was 0% and the “%Inh” value (INSR) was 14%. For the same compound, the “%Inh” value (IRAK1) was 12% and the “%Inh” value (IRAK3) was 0%.
With `Cc1c(O)cccc1Nc1ccnc2ccc(C(F)(F)F)cc12.Cl` [GW466413] the “%Inh” value (GRK7) was 0%, the “%Inh” value (GSK3A) was 9% and the “%Inh” value (GSK3B) was 0%. For the same compound, the “%Inh” value (HASPIN) was 34%, the “%Inh” value (HCK) was 43% and the “%Inh” value (HIPK1) was 0%. The “%Inh” value (HIPK2) was 0%, the “%Inh” value (HIPK3) was 0% and the “%Inh” value (HIPK4) was 0%. The “%Inh” value (HPK1) was 3%, the “%Inh” value (HUNK) was 93.4% and the “%Inh” value (ICK) was 0%. The “%Inh” value (IGF1R) was 0%, the “%Inh” value (IKK-alpha) was 8% and the “%Inh” value (IKK-beta) was 0%. The “%Inh” value (IKK-epsilon) was 0%, the “%Inh” value (INSRR) was 0% and the “%Inh” value (INSR) was 0%. The “%Inh” value (IRAK1) was 0% and the “%Inh” value (IRAK3) was 0%.
With `Cc1nnc(-c2ccc3occ(-c4ccc(S(C)=O)cc4)c3c2)[nH]1` (centres unmarked) the “%Inh” value (GRK7) was 6%, the “%Inh” value (GSK3A) was 86% and the “%Inh” value (GSK3B) was 75%. The “%Inh” value (HASPIN) was 25%, the “%Inh” value (HCK) was 0% and the “%Inh” value (HIPK1) was 69%. For the same compound, the “%Inh” value (HIPK2) was 84%, the “%Inh” value (HIPK3) was 81% and the “%Inh” value (HIPK4) was 36%. For the same compound, the “%Inh” value (HPK1) was 0%, the “%Inh” value (HUNK) was 0% and the “%Inh” value (ICK) was 0%. The “%Inh” value (IGF1R) was 0%, the “%Inh” value (IKK-alpha) was 26% and the “%Inh” value (IKK-beta) was 20%. For the same compound, the “%Inh” value (IKK-epsilon) was 0%, the “%Inh” value (INSRR) was 0% and the “%Inh” value (INSR) was 4%. The “%Inh” value (IRAK1) was 0% and the “%Inh” value (IRAK3) was 66%.
In the case of `Cc1ccc(NC(=O)Nc2cc(C(C)(C)C)nn2-c2ccccc2)cc1` [GSK1014915], the “%Inh” value (GRK7) is reported as 0%, the “%Inh” value (GSK3A) is reported as 0% and the “%Inh” value (GSK3B) is reported as 13%. The “%Inh” value (HASPIN) was 0%, the “%Inh” value (HCK) was 0% and the “%Inh” value (HIPK1) was 0%. The “%Inh” value (HIPK2) was 0%, the “%Inh” value (HIPK3) was 13% and the “%Inh” value (HIPK4) was 0%. For the same compound, the “%Inh” value (HPK1) was 25%, the “%Inh” value (HUNK) was 0% and the “%Inh” value (ICK) was 23%. The “%Inh” value (IGF1R) was 8%, the “%Inh” value (IKK-alpha) was 22% and the “%Inh” value (IKK-beta) was 20%. The “%Inh” value (IKK-epsilon) was 1%, the “%Inh” value (INSRR) was 0% and the “%Inh” value (INSR) was 13%. For the same compound, the “%Inh” value (IRAK1) was 23% and the “%Inh” value (IRAK3) was 100%.
In the case of `O=S(=O)(c1ccc(-c2ccnc3[nH]ccc23)cc1)N1CCCC1` [GSK846226], the “%Inh” value (GRK7) is reported as 0%, the “%Inh” value (GSK3A) is reported as 15% and the “%Inh” value (GSK3B) is reported as 16%. The “%Inh” value (HASPIN) was 12%, the “%Inh” value (HCK) was 0% and the “%Inh” value (HIPK1) was 45%. The “%Inh” value (HIPK2) was 0%, the “%Inh” value (HIPK3) was 48% and the “%Inh” value (HIPK4) was 23%. The “%Inh” value (HPK1) was 25%, the “%Inh” value (HUNK) was 0% and the “%Inh” value (ICK) was 0%. The “%Inh” value (IGF1R) was 0%, the “%Inh” value (IKK-alpha) was 29% and the “%Inh” value (IKK-beta) was 94.3%. For the same compound, the “%Inh” value (IKK-epsilon) was 31%, the “%Inh” value (INSRR) was 0% and the “%Inh” value (INSR) was 0%. For the same compound, the “%Inh” value (IRAK1) was 8% and the “%Inh” value (IRAK3) was 22%.
